The inhibition is the drop in the measured response relative to a control, in per cent.

For 6 compounds, inhibition results are on record in ChEMBL document CHEMBL1961873, “Compounds: GSK PKIS; Assays: Nanosyn kinase panel” (2012).

Experiment [1] addresses T1, Aurora kinase A (Homo sapiens) (UniProt O14965).
T1 sequence (whole entry): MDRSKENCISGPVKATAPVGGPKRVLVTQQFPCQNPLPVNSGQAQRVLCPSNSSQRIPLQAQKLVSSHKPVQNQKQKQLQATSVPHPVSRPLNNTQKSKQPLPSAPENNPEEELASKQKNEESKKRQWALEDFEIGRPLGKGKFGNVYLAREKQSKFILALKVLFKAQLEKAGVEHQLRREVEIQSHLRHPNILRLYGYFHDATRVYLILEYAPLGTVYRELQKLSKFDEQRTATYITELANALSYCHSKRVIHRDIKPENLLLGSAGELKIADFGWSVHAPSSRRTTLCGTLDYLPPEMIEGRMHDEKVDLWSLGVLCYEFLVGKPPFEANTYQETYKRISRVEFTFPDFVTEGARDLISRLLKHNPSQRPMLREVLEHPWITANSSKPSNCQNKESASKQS
To be noted: at 1 µM.

Experiment [2] has as its target Aurora kinase B (Homo sapiens) (UniProt Q96GD4). To be noted: at 0.1 µM.
The target is the same in experiment [3]. To be noted: at 1 µM.
Experiment [4] has as its target T2, Aurora kinase C (Homo sapiens) (UniProt Q9UQB9).
T2 sequence (whole entry): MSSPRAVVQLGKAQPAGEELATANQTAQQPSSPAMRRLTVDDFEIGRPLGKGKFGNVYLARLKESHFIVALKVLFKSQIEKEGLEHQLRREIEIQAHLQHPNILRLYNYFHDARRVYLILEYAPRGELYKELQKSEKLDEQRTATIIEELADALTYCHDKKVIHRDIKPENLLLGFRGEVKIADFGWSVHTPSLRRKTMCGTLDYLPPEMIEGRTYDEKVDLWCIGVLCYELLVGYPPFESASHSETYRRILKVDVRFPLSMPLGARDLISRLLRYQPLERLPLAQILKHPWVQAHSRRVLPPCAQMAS
To be noted: at 0.1 µM.

For experiment [5], the target named is T2, Aurora kinase C (Homo sapiens). To be noted: at 1 µM.
Experiment [6] concerns the target Serine/threonine-protein kinase 10 (Homo sapiens) (UniProt O94804). To be noted: at 0.1 µM.
For experiment [7] the target is unchanged. To be noted: at 1 µM.
Experiment [8] deals with T3, Mitogen-activated protein kinase kinase kinase kinase 2 (Homo sapiens) (UniProt Q12851).
T3 sequence (whole entry): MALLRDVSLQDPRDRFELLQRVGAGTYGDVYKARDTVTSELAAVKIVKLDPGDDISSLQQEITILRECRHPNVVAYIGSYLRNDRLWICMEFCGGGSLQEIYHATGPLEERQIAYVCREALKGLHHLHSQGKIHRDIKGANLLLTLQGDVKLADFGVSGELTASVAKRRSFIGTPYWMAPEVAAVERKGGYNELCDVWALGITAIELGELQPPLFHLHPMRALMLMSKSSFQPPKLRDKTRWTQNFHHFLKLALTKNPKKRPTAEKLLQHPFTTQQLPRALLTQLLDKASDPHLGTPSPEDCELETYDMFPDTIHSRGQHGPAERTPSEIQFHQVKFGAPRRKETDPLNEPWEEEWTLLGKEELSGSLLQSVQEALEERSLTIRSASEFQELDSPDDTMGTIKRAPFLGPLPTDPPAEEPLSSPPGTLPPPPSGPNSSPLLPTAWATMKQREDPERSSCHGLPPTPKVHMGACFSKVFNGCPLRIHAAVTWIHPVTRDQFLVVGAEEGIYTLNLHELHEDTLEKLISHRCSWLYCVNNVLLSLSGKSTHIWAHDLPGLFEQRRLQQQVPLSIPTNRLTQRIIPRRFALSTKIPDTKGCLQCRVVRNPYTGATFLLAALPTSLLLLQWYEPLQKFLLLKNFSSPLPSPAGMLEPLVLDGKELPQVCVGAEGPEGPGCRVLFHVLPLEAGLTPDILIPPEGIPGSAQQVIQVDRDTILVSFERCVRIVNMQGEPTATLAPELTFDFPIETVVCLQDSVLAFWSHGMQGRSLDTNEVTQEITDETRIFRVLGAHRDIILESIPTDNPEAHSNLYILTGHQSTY
To be noted: at 0.1 µM.

The target of experiment [9] is T3, Mitogen-activated protein kinase kinase kinase kinase 2 (Homo sapiens). To be noted: at 1 µM.
Experiment [10] has as its target Mitogen-activated protein kinase kinase kinase kinase 4 (Homo sapiens) (UniProt O95819). To be noted: at 0.1 µM.
Experiment [11] shares this target. To be noted: at 1 µM.
Experiment [12] concerns the target Dual specificity mitogen-activated protein kinase kinase 1 (Homo sapiens) (UniProt Q02750). As to conditions: at 0.1 µM.
Experiment [13] has the same target. As to conditions: at 1 µM.
Experiment [14] deals with Misshapen-like kinase 1 (Homo sapiens) (UniProt Q8N4C8). To be noted: at 0.1 µM.
The target is the same in experiment [15]. To be noted: at 1 µM.
For experiment [16], the target named is T4, Serine/threonine-protein kinase 4 (Homo sapiens) (UniProt Q13043).
T4 sequence (whole entry): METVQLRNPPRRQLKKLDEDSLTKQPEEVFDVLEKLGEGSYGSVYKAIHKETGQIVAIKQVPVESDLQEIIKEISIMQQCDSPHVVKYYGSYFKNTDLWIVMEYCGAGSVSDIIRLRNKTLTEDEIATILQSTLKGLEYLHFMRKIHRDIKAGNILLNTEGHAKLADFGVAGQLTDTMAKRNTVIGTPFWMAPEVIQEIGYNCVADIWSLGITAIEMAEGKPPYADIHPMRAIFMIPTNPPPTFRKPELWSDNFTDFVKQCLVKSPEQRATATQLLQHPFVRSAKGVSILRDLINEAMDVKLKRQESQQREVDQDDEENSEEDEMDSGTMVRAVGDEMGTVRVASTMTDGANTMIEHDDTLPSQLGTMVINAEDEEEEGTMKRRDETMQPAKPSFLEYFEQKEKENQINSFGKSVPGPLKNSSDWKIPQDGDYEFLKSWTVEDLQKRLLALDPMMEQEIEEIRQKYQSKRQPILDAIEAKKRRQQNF
To be noted: at 0.1 µM.

Experiment [17] addresses T4, Serine/threonine-protein kinase 4 (Homo sapiens). To be noted: at 1 µM.
The target of experiment [18] is T5, Serine/threonine-protein kinase 3 (Homo sapiens) (UniProt Q13188).
T5 sequence (whole entry): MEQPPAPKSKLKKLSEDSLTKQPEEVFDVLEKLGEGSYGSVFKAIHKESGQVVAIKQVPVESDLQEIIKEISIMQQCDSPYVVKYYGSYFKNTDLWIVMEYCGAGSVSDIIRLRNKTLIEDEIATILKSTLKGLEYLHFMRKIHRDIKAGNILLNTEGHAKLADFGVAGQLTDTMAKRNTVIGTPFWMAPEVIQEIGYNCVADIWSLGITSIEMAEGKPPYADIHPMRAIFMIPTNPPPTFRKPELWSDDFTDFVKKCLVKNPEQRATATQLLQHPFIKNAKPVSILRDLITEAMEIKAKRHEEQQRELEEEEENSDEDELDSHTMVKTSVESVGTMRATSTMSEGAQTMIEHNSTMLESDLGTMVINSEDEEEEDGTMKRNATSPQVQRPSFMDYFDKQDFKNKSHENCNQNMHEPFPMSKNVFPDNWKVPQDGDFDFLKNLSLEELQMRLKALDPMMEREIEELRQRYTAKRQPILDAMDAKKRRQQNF
As to conditions: at 0.1 µM.

The target in experiment [19] is T5, Serine/threonine-protein kinase 3 (Homo sapiens). As to conditions: at 1 µM.
Experiment [20] has as its target Serine/threonine-protein kinase 26 (Homo sapiens) (UniProt Q9P289). As to conditions: at 0.1 µM.

Chain of Misshapen-like kinase 1 (Homo sapiens) (Q8N4C8 whole entry, looked up): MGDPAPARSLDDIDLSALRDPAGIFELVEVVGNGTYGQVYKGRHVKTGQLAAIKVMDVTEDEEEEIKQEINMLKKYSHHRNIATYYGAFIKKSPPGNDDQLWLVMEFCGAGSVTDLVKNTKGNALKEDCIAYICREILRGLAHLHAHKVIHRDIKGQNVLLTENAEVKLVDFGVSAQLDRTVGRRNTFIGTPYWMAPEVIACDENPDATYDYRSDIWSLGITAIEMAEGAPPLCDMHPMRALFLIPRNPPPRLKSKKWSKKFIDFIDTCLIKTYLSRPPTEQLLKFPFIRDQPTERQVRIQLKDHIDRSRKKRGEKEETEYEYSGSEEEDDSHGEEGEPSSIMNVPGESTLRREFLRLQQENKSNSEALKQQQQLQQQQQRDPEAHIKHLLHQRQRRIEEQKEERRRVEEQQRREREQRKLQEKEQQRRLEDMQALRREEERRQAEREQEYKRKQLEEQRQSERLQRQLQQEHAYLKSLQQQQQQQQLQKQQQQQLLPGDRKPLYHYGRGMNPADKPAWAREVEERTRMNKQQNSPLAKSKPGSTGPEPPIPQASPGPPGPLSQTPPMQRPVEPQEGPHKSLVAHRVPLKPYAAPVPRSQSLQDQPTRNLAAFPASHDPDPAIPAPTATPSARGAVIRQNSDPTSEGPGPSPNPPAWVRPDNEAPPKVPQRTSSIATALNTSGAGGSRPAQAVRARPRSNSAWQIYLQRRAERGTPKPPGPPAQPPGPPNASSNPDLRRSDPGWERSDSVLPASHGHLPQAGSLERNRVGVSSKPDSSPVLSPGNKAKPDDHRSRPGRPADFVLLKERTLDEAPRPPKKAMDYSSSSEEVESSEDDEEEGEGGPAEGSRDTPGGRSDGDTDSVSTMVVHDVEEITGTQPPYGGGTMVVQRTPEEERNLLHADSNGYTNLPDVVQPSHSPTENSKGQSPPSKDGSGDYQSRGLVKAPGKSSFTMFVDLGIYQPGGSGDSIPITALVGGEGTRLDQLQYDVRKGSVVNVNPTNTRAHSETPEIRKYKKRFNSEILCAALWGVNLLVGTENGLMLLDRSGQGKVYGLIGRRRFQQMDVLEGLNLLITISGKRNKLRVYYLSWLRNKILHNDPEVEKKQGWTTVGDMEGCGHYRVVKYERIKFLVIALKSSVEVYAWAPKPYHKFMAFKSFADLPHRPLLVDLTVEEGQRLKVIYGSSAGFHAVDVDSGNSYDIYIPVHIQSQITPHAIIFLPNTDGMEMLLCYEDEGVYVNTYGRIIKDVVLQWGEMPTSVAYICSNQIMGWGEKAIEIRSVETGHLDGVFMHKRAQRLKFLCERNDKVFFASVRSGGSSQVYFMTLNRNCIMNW
Chain of Mitogen-activated protein kinase kinase kinase kinase 4 (Homo sapiens) (O95819 2-1239 limits assumed): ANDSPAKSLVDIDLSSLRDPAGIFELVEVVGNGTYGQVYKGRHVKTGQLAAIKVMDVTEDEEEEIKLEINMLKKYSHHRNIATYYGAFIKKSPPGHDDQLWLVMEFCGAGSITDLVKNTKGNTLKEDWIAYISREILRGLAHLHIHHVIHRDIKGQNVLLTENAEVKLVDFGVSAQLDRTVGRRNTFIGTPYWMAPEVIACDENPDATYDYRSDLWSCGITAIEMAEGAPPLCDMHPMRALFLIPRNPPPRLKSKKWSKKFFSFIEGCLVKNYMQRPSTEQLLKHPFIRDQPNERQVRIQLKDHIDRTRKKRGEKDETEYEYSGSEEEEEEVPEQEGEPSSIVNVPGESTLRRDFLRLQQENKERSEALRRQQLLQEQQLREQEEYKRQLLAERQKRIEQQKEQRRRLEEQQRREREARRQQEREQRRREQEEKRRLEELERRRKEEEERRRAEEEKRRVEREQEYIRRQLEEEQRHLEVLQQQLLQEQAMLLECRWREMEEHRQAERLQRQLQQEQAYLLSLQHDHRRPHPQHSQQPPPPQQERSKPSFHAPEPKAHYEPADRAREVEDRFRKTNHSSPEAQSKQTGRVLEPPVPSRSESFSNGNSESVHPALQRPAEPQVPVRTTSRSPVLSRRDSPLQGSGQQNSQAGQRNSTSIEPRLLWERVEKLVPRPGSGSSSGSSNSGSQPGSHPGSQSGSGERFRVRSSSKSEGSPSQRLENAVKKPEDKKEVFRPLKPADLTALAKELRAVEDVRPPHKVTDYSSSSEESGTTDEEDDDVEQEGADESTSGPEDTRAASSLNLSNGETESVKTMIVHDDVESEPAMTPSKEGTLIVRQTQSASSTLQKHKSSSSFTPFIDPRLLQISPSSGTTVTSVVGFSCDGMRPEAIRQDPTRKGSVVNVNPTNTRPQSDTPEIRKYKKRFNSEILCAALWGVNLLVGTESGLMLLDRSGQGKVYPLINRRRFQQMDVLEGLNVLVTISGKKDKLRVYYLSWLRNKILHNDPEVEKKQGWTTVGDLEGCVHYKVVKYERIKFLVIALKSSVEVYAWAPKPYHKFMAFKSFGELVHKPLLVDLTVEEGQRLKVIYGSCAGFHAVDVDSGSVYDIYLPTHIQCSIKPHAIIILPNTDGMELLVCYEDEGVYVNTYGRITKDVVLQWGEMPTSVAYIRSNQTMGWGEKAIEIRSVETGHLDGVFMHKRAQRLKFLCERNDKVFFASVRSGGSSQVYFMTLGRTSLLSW
Chain of Aurora kinase B (Homo sapiens) (Q96GD4 whole entry): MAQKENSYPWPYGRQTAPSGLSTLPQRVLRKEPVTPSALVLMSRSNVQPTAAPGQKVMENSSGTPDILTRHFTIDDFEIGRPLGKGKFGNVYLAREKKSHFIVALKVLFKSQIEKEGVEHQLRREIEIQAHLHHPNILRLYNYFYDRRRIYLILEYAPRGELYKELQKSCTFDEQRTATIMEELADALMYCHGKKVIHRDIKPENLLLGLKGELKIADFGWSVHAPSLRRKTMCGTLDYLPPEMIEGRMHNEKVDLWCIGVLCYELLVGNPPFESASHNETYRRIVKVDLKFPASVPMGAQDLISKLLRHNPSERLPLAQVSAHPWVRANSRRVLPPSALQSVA
Chain of Serine/threonine-protein kinase 10 (Homo sapiens) (O94804 whole entry, looked up): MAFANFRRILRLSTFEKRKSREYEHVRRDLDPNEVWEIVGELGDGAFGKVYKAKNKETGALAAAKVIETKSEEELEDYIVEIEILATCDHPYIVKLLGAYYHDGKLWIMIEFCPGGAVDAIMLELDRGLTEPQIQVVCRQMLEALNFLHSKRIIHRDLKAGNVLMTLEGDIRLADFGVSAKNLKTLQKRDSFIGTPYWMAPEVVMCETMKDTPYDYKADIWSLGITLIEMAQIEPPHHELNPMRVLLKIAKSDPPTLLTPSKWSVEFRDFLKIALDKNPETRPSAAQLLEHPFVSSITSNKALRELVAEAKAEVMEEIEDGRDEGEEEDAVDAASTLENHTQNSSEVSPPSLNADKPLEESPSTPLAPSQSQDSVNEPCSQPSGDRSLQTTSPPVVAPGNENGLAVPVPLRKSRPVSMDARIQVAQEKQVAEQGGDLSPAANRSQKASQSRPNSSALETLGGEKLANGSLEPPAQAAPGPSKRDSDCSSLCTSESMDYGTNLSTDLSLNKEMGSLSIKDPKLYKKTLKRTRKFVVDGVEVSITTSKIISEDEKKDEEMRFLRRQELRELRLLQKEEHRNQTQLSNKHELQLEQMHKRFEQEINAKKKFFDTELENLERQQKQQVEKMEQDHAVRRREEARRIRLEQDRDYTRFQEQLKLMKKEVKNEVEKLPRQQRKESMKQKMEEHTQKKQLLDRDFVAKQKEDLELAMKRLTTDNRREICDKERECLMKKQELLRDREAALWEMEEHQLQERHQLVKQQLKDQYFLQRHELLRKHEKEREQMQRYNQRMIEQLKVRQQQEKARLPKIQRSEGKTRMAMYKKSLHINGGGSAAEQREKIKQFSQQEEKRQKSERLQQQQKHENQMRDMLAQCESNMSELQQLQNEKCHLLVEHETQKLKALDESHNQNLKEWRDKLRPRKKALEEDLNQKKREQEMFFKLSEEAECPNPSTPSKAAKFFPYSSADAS
Chain of Dual specificity mitogen-activated protein kinase kinase 1 (Homo sapiens) (Q02750 whole entry): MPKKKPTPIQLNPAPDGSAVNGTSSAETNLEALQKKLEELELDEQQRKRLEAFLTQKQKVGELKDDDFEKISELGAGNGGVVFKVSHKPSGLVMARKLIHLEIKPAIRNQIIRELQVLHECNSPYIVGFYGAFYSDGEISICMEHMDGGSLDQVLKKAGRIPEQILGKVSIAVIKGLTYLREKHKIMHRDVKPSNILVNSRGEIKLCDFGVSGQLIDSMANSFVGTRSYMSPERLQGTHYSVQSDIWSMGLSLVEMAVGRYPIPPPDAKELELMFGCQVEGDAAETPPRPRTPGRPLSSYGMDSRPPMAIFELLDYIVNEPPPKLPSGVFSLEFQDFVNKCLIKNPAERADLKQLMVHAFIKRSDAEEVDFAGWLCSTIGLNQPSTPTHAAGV
Chain of Serine/threonine-protein kinase 26 (Homo sapiens) (Q9P289 2-416 limits assumed): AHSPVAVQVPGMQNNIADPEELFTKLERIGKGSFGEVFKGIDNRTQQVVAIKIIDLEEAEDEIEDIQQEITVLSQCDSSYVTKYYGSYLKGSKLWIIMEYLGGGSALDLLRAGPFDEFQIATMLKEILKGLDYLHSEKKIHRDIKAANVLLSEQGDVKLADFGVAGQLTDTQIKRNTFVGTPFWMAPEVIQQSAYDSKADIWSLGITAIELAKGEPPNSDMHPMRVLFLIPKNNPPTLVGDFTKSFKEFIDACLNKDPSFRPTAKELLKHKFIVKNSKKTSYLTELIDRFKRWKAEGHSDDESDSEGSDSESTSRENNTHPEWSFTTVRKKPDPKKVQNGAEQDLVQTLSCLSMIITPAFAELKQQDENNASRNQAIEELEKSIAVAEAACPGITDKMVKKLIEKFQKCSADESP

`N#Cc1cccc(Nc2nccc(-c3cnn4ncccc34)n2)c1`: the inhibition in experiment [1] was determined as 74.5%; in experiment [2], 19.3%; in experiment [3], 64%; in [4], 18.5%; in [5], 96.7%; in experiment [6] it was 5.05%. Moreover, the inhibition was found to be 15.8% in experiment [7]; 11% in experiment [8]; 45.8% in experiment [9]; 19.3% in [10]; 64.3% in experiment [11]; 19.5% in [12]. Also, the inhibition worked out at 63% in [13]; 16.6% in experiment [14]; 53.4% in [15]; 8.96% in experiment [16]; 27.6% in experiment [17]; 7.72% in experiment [18]. The inhibition was 24.4% in experiment [19] and -0.39% in experiment [20].
Turning to `N#Cc1c(NC(=O)c2ccccc2F)sc2c1CCCC2`, the inhibition in experiment [1] is -2.59%; in experiment [2], -1.47%; in experiment [3] it was 0.26%; in experiment [4], -2%; in experiment [5], 0.91%; in [6], -0.59%. The inhibition is 4.2% in experiment [7]; 1.34% in [8]; 2.61% in experiment [9]; -1.47% in [10]; -0.82% in experiment [11]; 0.34% in experiment [12]. The inhibition in [13] is -0.71%; in [14], -1.75%; in experiment [15] it was -2.13%; in [16], -0.37%; in experiment [17], 3.02%; in [18], -3.35%. For the same compound, the figures for the inhibition in experiment [19] and in [20] were 1.41% and -0.08%, respectively.
Turning to `NC(=O)c1cccc(Nc2nccc(Nc3cccc(F)c3)n2)c1`, the inhibition in experiment [1] was 65.5%; in experiment [2], 12.6%; in [3], 49.3%; in [4], 25.6%; in experiment [5] it was 85.2%; in [6], -0.14%. The inhibition was 12.3% in [7]; 0.98% in experiment [8]; 14.1% in [9]; 8.77% in [10]; 44.9% in experiment [11]; -0.23% in experiment [12]. Further, the inhibition in experiment [13] was found to be 1.42%; in experiment [14], 6.07%; in experiment [15], 33.3%; in experiment [16], 0.59%; in experiment [17], 12.2%; in [18], 1.63%. The inhibition in experiment [19] was 6.4%; in experiment [20] it was -0.81%.
For `FC(F)(F)c1ccc(-c2nn3ncccc3c2-c2ccnc(Nc3ccc4c(c3)OCCO4)n2)cc1`, the inhibition was 29.2% in experiment [1]; 7.15% in experiment [2]; 11.2% in [3]; 4.98% in experiment [4]; 12.1% in [5]; 10.5% in experiment [6]. The inhibition in experiment [7] came to 30.1%; in [8], 6.41%; in experiment [9] it was 6.88%; in experiment [10], 3.6%; in [11], 12%; in [12], 1.64%. The inhibition is -1.13% in [13]; 2.9% in experiment [14]; 11.5% in experiment [15]; 3.87% in experiment [16]; 7.46% in experiment [17]; 4.21% in [18]. Besides, the inhibition in [19] turned out to be 8.12%; in [20] it was 6.19%.
In the case of `O=S(=O)(CCOCc1ccc(-c2ccc3ncnc(Nc4ccc(OCc5cccc(F)c5)c(Cl)c4)c3c2)o1)c1ccccc1`, the inhibition was 2.01% in experiment [1]; 2.69% in experiment [2]; 7.69% in experiment [3]; -0.03% in experiment [4]; 5.99% in experiment [5]; 2.38% in experiment [6]. Besides, the inhibition in experiment [7] turned out to be 5.21%; in [8], 0.66%; in experiment [9], 3.12%; in experiment [10], 6.19%; in experiment [11] it was 7%; in [12], 2.11%. The inhibition in experiment [13] came out at 3.33%; in [14] it was 3.54%; in [15] it was 5.66%; in experiment [16], 4.3%; in experiment [17], 7.99%; in [18] it was 0.99%. Moreover, the inhibition in [19] was 5.7%; in [20], -0.04%.
As for `CCn1c(-c2nonc2N)nc2ccc(F)cc21`, the inhibition in experiment [1] is 4.08%; in experiment [2], 1.24%; in [3], 7.81%; in [4], 1.48%; in experiment [5], -2.72%; in [6], 9.56%. Moreover, the inhibition in experiment [7] turned out to be 13.5%; in experiment [8] it was 1.16%; in experiment [9], 2.01%; in experiment [10] it was 4.2%; in experiment [11], 9.77%; in [12], 9.94%. The inhibition is 7.03% in experiment [13]; 6.88% in [14]; 9.59% in [15]; 5.88% in experiment [16]; 5.97% in experiment [17]; 6.38% in experiment [18]. In addition, the inhibition in experiment [19] was 6.55%; in experiment [20], -1.73%.
